Screening results (PubChem BioAssay)
Hits are enriched below; roughly 1.1% of the tested compounds scored in any of these assays.
FadD28 FP inh = inhibitors of Mycobacterium tuberculosis FadD28 bisubstrate binding; FadD28 bisubstrate probe binding, fluorescence polarization; inhibition, % at 12.5 µM; 360,000 compounds, 0.22% hits; in the data active = inhibition above about 8.5%, passing the limit was not always enough; inconclusive = no clear call, values can overlap the other calls
Y pestis TopoI = inhibitors of Yersinia pestis topoisomerase I | activity, % at 10 µM | Y. pestis Topo-I cleavage product accumulation, plate reader | 360,000 compounds, 0.064% hits; in the data active = activity above about 50%, passing the limit was not always enough; inconclusive = no clear call, values can overlap the other calls
PfHsp40 yeast = compounds rescuing yeast from Plasmodium falciparum HSP40 toxicity; growth rescue, % at 12.5 µM; S. cerevisiae expressing PfHsp40, growth rescue, ATP luminescence; 340,000 compounds, 0.68% hits; in the data active = growth rescue above about 28%, passing the limit was not always enough; inconclusive = no clear call, values can overlap the other calls;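 also: yeast W303a lacking pdr1 and pdr3 grown in galactose medium; growth measured after three days at 30 °C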
BioA inh = BioA (M. tuberculosis) enzyme inhibition; purified M. tuberculosis BioA enzyme, plate reader; inhibition, % at 9.99 µM; 360,000 compounds, 0.096% hits; AID 602481; in the data active = inhibition above about 40%; inconclusive = no clear call, values can overlap the other calls
PrP 5UTR inh = suppresses PrP 5' UTR mRNA reporter expression; cell-based PrP 5' UTR mRNA reporter, plate reader; 340,000 compounds, 0.35% hits; inhibition, % (no concentration beside the values); in the data active = inhibition above about 52%; also: 0 = median of the neutral control wells
The depositor's hits bear a star; ? = inconclusive; nt = not tested or not shown.

SMILES | FadD28 FP inh | Y pestis TopoI | PfHsp40 yeast | BioA inh | PrP 5UTR inh
CO[C@H]1CN(C)C(=O)c2ccc(NS(C)(=O)=O)cc2OC[C@@H](C)N(Cc2nccs2)C[C@@H]1C | nt | nt | nt | -2 | nt
Cc1cccc(C2CC(c3ccccc3)Nc3nc(N)nn32)c1 (configuration not stated) | 0 | 11 | 48* | 0 | -23
Nc1[nH]c(=O)ncc1F | -4 | -3 | 370* | -1 | 0
C=CCOc1ccc(/C=C2\SC(=S)N(NS(=O)(=O)c3ccccc3)C2=O)cc1 | 12* | 25 | 11 | nt | -10
COc1ccc(NC(=O)C(=O)NCC2CCCN2S(=O)(=O)c2ccc(C)cc2)cc1 (configuration not stated) | 0 | 29 | 1 | -1 | 78*
COc1cc(/C=C2\SC(=S)N(NC(=O)c3ccc(O)c(OC)c3)C2=O)ccc1O | 16* | -4 | 0 | 10 | -15
CCc1nc2ccc(C(=O)NCCCn3ccnc3)cn2c1N(C)Cc1ccc(OC)cc1 | -2 | 1 | nt | 3 | nt
COCCCn1c(SCc2ccc(OC)cc2)nc2cc(OC)c(OC)cc2c1=N | 21* | 8 | -1 | 1 | -14
CCCCCCC(=O)Oc1cccc(C2=CC(=O)CC(C)(C)C2=O)c1 | -1 | 55* | nt | 2 | nt
N#C/C(=C\c1cn(Cc2ccccc2F)c2ccccc12)C(=O)NCc1ccco1 | -2 | 83* | 0 | nt | -16
Fc1ccc(Cn2ccc(-c3cnc(-c4ccccc4)s3)n2)cc1 | -5 | 28 | 58* | nt | -27
CC1=C(C#N)c2nc(N)c(C#N)c(C)c2/C1=C\c1ccc(OCC(=O)O)c(Cl)c1 | 14* | 3 | 0 | nt | -9
CCn1nccc1C(=O)Nc1cc(Cl)cc(Cl)c1 | -7 | -1 | 63* | nt | -17
COc1ccc(CNc2ncnc3sccc23)cc1 | -4 | 5 | 865* | 30 | 0
Cc1cccc(Cc2c(C)nc3nc(SCC(=O)NCc4ccco4)nn3c2C)c1 | -2 | 24 | 2 | 39 | -21
Cc1sc(-n2c(C)cc(/C=C3\SC(=S)NC3=O)c2C)c(C#N)c1C | 17* | 8 | 0 | -1 | -9
CCOC(=O)c1sc(N2C(=O)C(O)=C(C(=O)c3ccc(C)o3)C2c2ccc(OC)c(OC)c2)nc1C (configuration not stated) | -5 | 11 | 42* | 5 | -16
CCN(CC)c1ccc2nc3ccccc3[n+](CC)c2c1 | -1 | 131* | -1 | 7 | -3
CCN(CC)C(=O)c1ccc2nc3ccccc3nc2c1 | 0 | -6 | -2 | nt | 19
COC1=CC(C)C2CC3OC(O)CC4C(C)=C(OC)C(=O)C(C2(C)C1=O)C34C (configuration not stated) | -3 | 2 | nt | 0 | nt
O=C(O)c1[nH]c2ccccc2c1C(c1c(F)cccc1Cl)c1c(C(=O)O)[nH]c2ccccc12 | 24* | -3 | 7 | 0 | -21
O=C(CN1C(=O)S/C(=C\c2ccc(O)c([N+](=O)[O-])c2)C1=O)Nc1ccc(N2CCOCC2)cc1 | -2 | 1 | -1 | -1 | -4
O=C(NNC(=O)c1ccccc1OCc1ccc(F)cc1)c1ccccc1O | -5 | 4 | 43* | -1 | 21
CO[C@@H]1CN(C)C(=O)c2ccc(NS(=O)(=O)c3ccccc3C)cc2OC[C@@H](C)NC[C@H]1C | nt | nt | nt | 3 | nt
O=C(O)c1cccc2nc3ccccc3nc12 | 0 | -9 | 48* | -3 | -4
SMILES | FadD28 FP inh | Y pestis TopoI | PfHsp40 yeast | BioA inh | PrP 5UTR inh
N#C/C(=C(/O)COc1ccccc1)c1nnc2n1CCCCC2 | -3 | -6 | 31* | nt | -14
C[C@H](CO)N1C[C@H](C)[C@@H](CN(C)S(=O)(=O)c2cn(C)cn2)Oc2ccc(NS(=O)(=O)c3ccccc3)cc2CC1=O | nt | nt | nt | 3 | nt
CCOC(=O)N=Nc1c2ccccc2c2nc3no[nH]c3nc12 | -1 | 20 | 116* | -2 | 21
C[C@@H]1CCCCO[C@H](CN(C)Cc2ccccc2)[C@H](C)CN([C@H](C)CO)C(=O)c2cc(N(C)C)ccc2O1 | nt | nt | nt | -2 | nt
CC(C)CC#Cc1cnc2c(c1)C(=O)N([C@@H](C)CO)C[C@H](C)[C@H](CN(C)Cc1cncnc1)O2 | nt | nt | nt | -4 | nt
Cc1cccc(OCC(O)Cn2ccnc2C)c1 (configuration not stated) | -1 | 66* | -1 | 0 | 7
C[C@@H]1CN([C@H](C)CO)C(=O)c2cc(NC(=O)Cn3cnnn3)ccc2O[C@H]1CN(C)Cc1ccncc1 | nt | nt | nt | 10 | nt
COc1ccccc1-c1cnc2c(c1)C(=O)N([C@@H](C)CO)C[C@H](C)[C@H](CN(C)Cc1ccc(C(=O)O)cc1)O2 | nt | nt | nt | -1 | nt
CC[C@H](C)/C=C(C)/C=C/c1cc2c(cn1)C(=O)[C@@](C)(OC(C)=O)C(O)=C2Cl | 11* | 13 | nt | 3 | nt
Clc1ccc(CSc2ccc(-c3ccccn3)nn2)cc1 | -1 | -2 | -1 | 2 | -27
CCc1ccc(Nc2ccc3nonc3c2[N+](=O)[O-])cc1 | 0 | 4 | -2 | nt | -12
O=C(C[n+]1cccc(Br)c1)c1ccc(-c2ccccc2)cc1 | -16 | 1 | 54* | 0 | -11
CO[C@@H]1CN(C)C(=O)c2cc(NC(C)=O)ccc2OC[C@@H](C)N(Cc2ccc(F)cc2)C[C@H]1C | nt | nt | nt | 0 | nt
C#CCOCCOCCOCCNc1nc(N2CCN(C(=O)CCCCCCCCCCNC(=O)[C@H](CCCCN)n3cc(CCO)nn3)CC2)nc(N2CCN(C(=O)CCCCCCCCCCNC(=O)[C@H](CCCN=C(N)N)n3cc(C[C@@H](C)CC)nn3)CC2)n1 | -12 | -27 | -2 | -1 | -18
C[C@H](CO)N1C[C@H](C)[C@H](CN(C)Cc2ccc(-c3ccccc3)cc2)Oc2ccc(NC(=O)NC3CCCCC3)cc2C1=O | nt | nt | nt | -3 | nt
COc1ccc(-c2cc(-c3ccc(OC)cc3)[nH]n2)cc1 | -3 | 8 | 53* | 2 | -63
O=c1c2ccccc2sn1-c1ccc(Cl)cc1 | -1 | -8 | nt | -1 | nt
Cc1ccc(S(=O)(=O)Nc2ccc3ccccc3c2[N+](=O)[O-])cc1 | 2 | 0 | 408* | 4 | -22
O=C(O)c1ccc(N/N=C/C2=C(N3CCOCC3)C(=C\c3ccccc3)/CC2)cc1 | 4 | -1 | 273* | 9 | -19
CC(C)NC(=O)N[C@@H]1CC[C@H](CCNS(=O)(=O)c2ccc(F)cc2)O[C@H]1CO | nt | nt | nt | -3 | nt
O=C(C[C@@H]1C[C@@H]2c3cc(NS(=O)(=O)c4ccc(F)cc4)ccc3O[C@@H]2[C@@H](CO)O1)NCc1cccnc1 | nt | nt | nt | 2 | nt
Cc1cc(N/N=C/c2ccc(F)cc2)nc(-n2nc(C)cc2C)n1 | -1 | 17 | nt | -3 | nt
